Data reported in PubChem BioAssay (Tox21).
Where “and” joins values, the source holds several entries; their conditions need not be identical. Equal values may be shown once. Records with an inconclusive call do not appear. Entries that show only a call come without a potency. The source holds several records for some structures; these can differ, active in one and inactive in another. Calls of active or inactive are those of the source. Unless noted, the call rests on the fitted dose curve; in most records, active means well fitted curve in the direction sought with a large enough effect in the repeat runs; inconclusive means weak or mixed curves; inactive means no such curve, though single readings can be large; an effect the other way counts as inactive or inconclusive.

Experiments:
[1] = biological target: Thyrotropin receptor (Homo sapiens) (UniProt P16473); assay: qHTS assay to identify small molecule agonists of the thyroid stimulating hormone receptor (TSHR) signaling pathway (AID 1224843; calls by dose curve; further: nearly all actives have a fitted effect of over 45% in size)
Method in brief: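 Using 15 concentrations per compound in triplicate, cAMP production was monitored in TSHR-HEK293 cells after 30 min compound incubation at RT; HTRF reagents followed, with fluorescence intensity recorded after 1 h.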

[2] = qHTS assay to identify small molecule agonists of H2AX - cell viability counter screen (AID 1224847; calls by dose curve; further: top concentration of the series differs between compounds; nearly all actives have a fitted effect of over 30% in size)
Method in brief: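 CHO-K1 wt, 1000 cells/well, o/n 37C; cpds 15 conc, 3 h 37C, 0.76% DMSO; CellTiter-Glo, 30 min RT, luminescence.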

[3] = qHTS assay to identify small molecule agonists of the estrogen related receptor (ERR) signaling pathway from Tox21 library (AID 1224849; calls by dose curve; further: nearly all actives have a fitted effect of over 15% in size); settings: ERR reporter cell line, ONE-Glo luciferase, 18 h
Method in brief: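 Cells carrying the ERR reporter were plated and allowed to settle for 6 h, exposed to library compounds for 18 h at 37 C, then lysed with ONE-Glo and luminescence measured.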

[4] = qHTS RealTime-Glo MT Cell Viability Assay in HepG2 cells - 24 hour (AID 1224867); further: nearly all actives have a fitted effect of over 50% in size; further: potency means the concentration at half of the fitted maximal effect
Method in brief: (§1)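 HepG2 suspension premixed with RealTime-Glo reagents is plated at 600 cells per well and left 5 h at 37 C/5% CO2. Compounds in DMSO then go in, and bioluminescence reflecting viable cell number is recorded over 40 h.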

[5] = qHTS RealTime-Glo MT Cell Viability Assay in HEK293 cells - 32 hour (AID 1224868); further: nearly all actives have a fitted effect of over 50% in size; further: potency means the concentration at half of the fitted maximal effect
Method in brief: (§2)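 Reads taken at 0, 8, 16, 24, 32 and 40 h from the same wells. HEK293 cells (600/well) carried RealTime-Glo reagents from seeding, with compound added after a 5 h settle at 37 C.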

[6] = A CellTox Green Cytotoxicity Assay to monitor cytotoxicity in HEK293 cells - 0 hour (AID 1224869); further: nearly all actives have a fitted effect of over 50% in size
Method in brief: (§3)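 Cells (HEK293, 600/well) and dye reagent are dispensed together. After 5 h at 37 C, 23 nL compound is pinned in. Plates stay at 37 C for 40 h with fluorescence read at 0h, 8h, 16h, 24h, 32h and 40h.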

[7] = qHTS RealTime-Glo MT Cell Viability Assay in HepG2 cells - 40 hour (AID 1224870); further: nearly all actives have a fitted effect of over 50% in size
Method in brief: (§4)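 HepG2 cells mixed with RealTime-Glo MT reagents (NanoLuc plus cell-permeant prosubstrate) were seeded at 600 cells/well, incubated 5 h at 37 C/5% CO2, then pinned with compounds in DMSO; nonlytic luminescence tracked viability during 40 h treatment.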

[8] = A CellTox Green Cytotoxicity Assay to monitor cytotoxicity in HEK293 cells - 40 hour (AID 1224871); further: nearly all actives have a fitted effect of over 45% in size; further: potency means the concentration at half of the fitted maximal effect
Method in brief: as §3

[9] = qHTS RealTime-Glo MT Cell Viability Assay in HEK293 cells - 16 hour (AID 1224872); further: nearly all actives have a fitted effect of over 50% in size; further: potency means the concentration at half of the fitted maximal effect
Method in brief: as §2

[10] = qHTS RealTime-Glo MT Cell Viability Assay in HepG2 cells - 8 hour (AID 1224873); further: nearly all actives have a fitted effect of over 55% in size
Method in brief: as §4

[11] = qHTS RealTime-Glo MT Cell Viability Assay in HEK293 cells - 40 hour (AID 1224874); settings: RealTime-Glo luminescence; max response: stronger effect = lower value; further: nearly all actives have a fitted effect of over 50% in size; further: potency means the concentration at half of the fitted maximal effect
Method in brief: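 Real-time viability in HEK293: signal arises when living cells convert a prosubstrate for NanoLuc in the medium, so luminescence tracks viable cell number. Compound (23 nL, DMSO) added 5 h post-seeding; kinetic reads at 0–40 h, 37 C.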

[12] = A CellTox Green Cytotoxicity Assay to monitor cytotoxicity in HEK293 cells - 24 hour (AID 1224875); further: nearly all actives have a fitted effect of over 45% in size; further: potency means the concentration at half of the fitted maximal effect
Method in brief: as §3

[13] = A CellTox Green Cytotoxicity Assay to monitor cytotoxicity in HepG2 cells - 16 hour (AID 1224876); further: nearly all actives have a fitted effect of over 45% in size; further: potency means the concentration at half of the fitted maximal effect
Method in brief: (§5)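 Cells and non-lytic dye reagent are dispensed together (600 HepG2 cells/well) and incubated 5 h before DMSO compound transfer. Kinetic fluorescence is then recorded in the same wells during 40 h at 37 C.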

[14] = qHTS RealTime-Glo MT Cell Viability Assay in HepG2 cells - 32 hour (AID 1224877); further: nearly all actives have a fitted effect of over 55% in size; further: potency means the concentration at half of the fitted maximal effect
Method in brief: as §1

[15] = A CellTox Green Cytotoxicity Assay to monitor cytotoxicity in HepG2 cells - 24 hour (AID 1224878); further: nearly all actives have a fitted effect of over 45% in size; further: potency means the concentration at half of the fitted maximal effect
Method in brief: as §5

[16] = A CellTox Green Cytotoxicity Assay to monitor cytotoxicity in HepG2 cells - 40 hour (AID 1224879); further: nearly all actives have a fitted effect of over 40% in size
Method in brief: as §5

[17] = qHTS assay to identify small molecule agonists of the hypoxia (HIF-1) signaling pathway (AID 1224846; active means well fitted activation curve with a large enough effect in the signal ratio in the repeat runs, not every such curve was filed as active; the % refers to the signal ratio)
Method in brief: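 Compounds from the Tox21 10K library, dissolved in DMSO, are tested for induction of a hypoxia response element–controlled beta-lactamase reporter in ME-180 cells. Exposure lasts 17 hrs at 37C after a 5 hr settling period, followed by CCF4-AM FRET substrate.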

[18] = qHTS assay to identify small molecule antagonists of the estrogen related receptor (ERR) signaling pathway from Tox21 library (AID 1224848); further: nearly all actives have a fitted effect of over 50% in size; further: potency means the concentration at half of the fitted maximal effect
Method in brief: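 Tox21 10K compounds in DMSO tested for ERR pathway antagonism in NTP's ERR cell line; 18 h, 37 C exposure; ONE-Glo luminescence.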

[19] = qHTS assay to identify small molecule agonists of H2AX (AID 1224845; active means well fitted activation curve with a large enough effect in the signal ratio in the repeat runs, not every such curve was filed as active; the % refers to the signal ratio)
Method in brief: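 Wild-type CHO-K1 cells plated overnight, then exposed 3 hr at 37C to compounds at 15 concentrations (0.76% DMSO). Lysed, then HTRF anti-pH2AX(S139)-cryptate/anti-H2AX-d2 detection after 24 hr at room temperature; emissions 665 and 620 nm.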

[20] = at 92.4 µM (top of the series) unless noted

Thyrotropin receptor (Homo sapiens), sequence (P16473 whole entry, looked up): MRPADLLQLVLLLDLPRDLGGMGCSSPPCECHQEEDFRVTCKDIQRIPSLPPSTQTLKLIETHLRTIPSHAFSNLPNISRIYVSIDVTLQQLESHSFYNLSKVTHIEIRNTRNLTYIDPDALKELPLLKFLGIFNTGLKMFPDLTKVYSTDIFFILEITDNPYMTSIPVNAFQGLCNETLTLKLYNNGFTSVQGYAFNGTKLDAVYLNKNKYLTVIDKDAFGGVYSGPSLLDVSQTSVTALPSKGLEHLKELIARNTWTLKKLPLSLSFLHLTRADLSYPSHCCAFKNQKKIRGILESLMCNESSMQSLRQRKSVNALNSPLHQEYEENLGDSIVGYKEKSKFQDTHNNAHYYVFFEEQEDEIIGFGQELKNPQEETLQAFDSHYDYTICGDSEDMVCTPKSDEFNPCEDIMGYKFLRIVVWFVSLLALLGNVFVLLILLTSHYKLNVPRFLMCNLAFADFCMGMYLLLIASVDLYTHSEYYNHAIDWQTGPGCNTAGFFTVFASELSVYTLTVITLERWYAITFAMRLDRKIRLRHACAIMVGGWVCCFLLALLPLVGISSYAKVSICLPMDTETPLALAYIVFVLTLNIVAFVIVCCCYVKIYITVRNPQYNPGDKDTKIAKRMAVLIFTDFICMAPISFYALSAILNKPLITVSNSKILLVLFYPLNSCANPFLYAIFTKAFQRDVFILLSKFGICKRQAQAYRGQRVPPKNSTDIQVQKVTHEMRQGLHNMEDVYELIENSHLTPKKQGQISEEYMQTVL

## O=C1c2ccccc2C(=O)C1C(=O)C(c1ccccc1)c1ccccc1
[1]
  Potency: inactive
[2]
  Potency: inactive
[3]; [20]
  activity change, positive = activation: -7.49% [at 42.5 µM] (inactive)
[4]
  Potency: inactive
[5]
  Potency: inactive
[6]
  Potency: inactive
[7]
  Potency: inactive
[8]
  Potency: inactive
[9]
  Potency: inactive
[10]
  Potency: inactive
[11]
  max response: 3.22% (inactive)
[12]
  Potency: inactive
[13]
  Potency: inactive
[14]
  Potency: inactive
[15]
  Potency: inactive
[16]
  Potency: inactive

## CCOP(=S)(OCC)SCn1nnc2ccccc2c1=O
[1]
  Potency: inactive
[17]
  outcome: inactive
[18]
  Potency: 27.3 µM (active)
[3]; [20]
  activity change, positive = activation: -48.2% (inactive)
[4]
  Potency: inactive
[5]
  Potency: 21.9 µM (active)
[6]
  Potency: inactive
[7]
  Potency: inactive
[8]
  Potency: inactive
[9]
  Potency: 21.9 µM (active)
[11]
  Potency: 19.5 µM (active)
[12]
  Potency: inactive
[13]
  Potency: inactive
[15]
  Potency: inactive

## Clc1ccc(C(OCCN2CCCCC2)c2ccccc2)cc1 (centres undefined)
[1]
  Potency: inactive
[19]
  Potency: inactive
[17]
  outcome: inactive
[3]; [20]
  activity change, positive = activation: -17.2% [at 42.5 µM] (inactive)
[4]
  Potency: inactive
[6]
  Potency: inactive
[7]
  Potency: inactive
[10]
  Potency: inactive

## O=Cc1ccc2c(c1)OCO2
[1]
  Potency: inactive
[19]
  Potency: inactive
[17]
  outcome: inactive
[2]
  Potency: inactive
[4]
  Potency: inactive
[5]
  Potency: inactive
[6]
  Potency: inactive
[8]
  Potency: inactive
[9]
  Potency: inactive
[10]
  Potency: inactive
[11]
  max response: 0.0881% (inactive)
[12]
  Potency: inactive
[13]
  Potency: inactive
[15]
  Potency: inactive
[16]
  Potency: inactive

## CC1CC(CC2CCC(N)C(C)C2)CCC1N (centres undefined)
[1]
  Potency: inactive
[19]
  Potency: inactive
[2]
  Potency: inactive
[4]
  Potency: inactive
[5]
  Potency: 55.8 µM (active)
[6]
  Potency: inactive
[7]
  Potency: inactive
[10]
  Potency: inactive
[11]
  Potency: 55.8 µM (active)
[12]
  Potency: 62.7 µM (active)
[13]
  Potency: inactive
[15]
  Potency: inactive

## COC1=CC(=O)O[C@@H](CCc2ccccc2)C1
[1]
  Potency: inactive
[19]
  Potency: inactive
[17]
  outcome: inactive
[3]; [20]
  activity change, positive = activation: -29.7% (inactive)
[4]
  Potency: inactive
[5]
  Potency: inactive
[6]
  Potency: inactive
[8]
  Potency: inactive
[9]
  Potency: inactive
[10]
  Potency: inactive
[11]
  max response: -25.1% (inactive)
[12]
  Potency: inactive
[13]
  Potency: inactive
[15]
  Potency: inactive
[16]
  Potency: inactive

## c1ccc(CN2CCNCC2)cc1
[1]
  Potency: inactive
[19]
  Potency: inactive
[17]
  outcome: inactive
[2]
  Potency: inactive
[4]
  Potency: inactive
[5]
  Potency: inactive
[6]
  Potency: inactive
[8]
  Potency: inactive
[9]
  Potency: inactive
[10]
  Potency: inactive
[11]
  max response: 3.29% (inactive)
[12]
  Potency: inactive
[13]
  Potency: inactive
[14]
  Potency: inactive
[15]
  Potency: inactive
[16]
  Potency: inactive

## CCOP(=O)(OCC)Oc1ccc([N+](=O)[O-])cc1
[1]
  Potency: inactive
[19]
  Potency: inactive
[2]
  Potency: inactive
[18]
  Potency: 13.9 µM (active) and 12.2 µM (active)
[3]; [20]
  activity change, positive = activation: -65.4% (inactive) and -61.8% (inactive)
[4]
  Potency: inactive
[5]
  Potency: inactive
[6]
  Potency: inactive
[7]
  Potency: inactive
[8]
  Potency: inactive
[9]
  Potency: inactive
[10]
  Potency: inactive
[12]
  Potency: inactive
[13]
  Potency: inactive
[14]
  Potency: inactive
[15]
  Potency: inactive
[16]
  Potency: inactive

## CC(C)O.CC(C)O.OCCN(CCO)CCO.OCCN(CCO)CCO.[Ti]
[1]
  Potency: inactive
[19]
  Potency: inactive
[4]
  Potency: inactive
[5]
  Potency: inactive
[6]
  Potency: inactive
[7]
  Potency: inactive
[8]
  Potency: inactive
[9]
  Potency: inactive
[10]
  Potency: inactive
[11]
  max response: 16.3% (inactive)
[12]
  Potency: inactive
[13]
  Potency: inactive
[14]
  Potency: inactive
[15]
  Potency: inactive
[16]
  Potency: inactive

## c1ccoc1
[1]
  Potency: inactive
[19]
  Potency: inactive
[17]
  outcome: inactive
[2]
  Potency: inactive
[4]
  Potency: inactive
[5]
  Potency: inactive
[6]
  Potency: inactive
[7]
  Potency: inactive
[8]
  Potency: inactive
[9]
  Potency: inactive
[10]
  Potency: inactive
[11]
  max response: -1.82% (inactive)
[12]
  Potency: inactive
[13]
  Potency: inactive
[15]
  Potency: inactive
[16]
  Potency: inactive

## Cn1cc[n+](C)c1 (tested in a mixture with another compound)
[1]
  Potency: inactive
[19]
  Potency: inactive
[17]
  outcome: inactive
[4]
  Potency: inactive
[5]
  Potency: inactive
[6]
  Potency: inactive
[7]
  Potency: inactive
[8]
  Potency: inactive
[9]
  Potency: inactive
[10]
  Potency: inactive
[11]
  max response: 6.73% (inactive)
[12]
  Potency: inactive
[13]
  Potency: inactive
[14]
  Potency: inactive
[15]
  Potency: inactive
[16]
  Potency: inactive

## COC(=O)c1cncn1C(C)c1ccccc1 (centres undefined)
[1]
  Potency: inactive
[19]
  Potency: inactive
[17]
  outcome: inactive
[2]
  Potency: inactive
[4]
  Potency: inactive
[5]
  Potency: inactive
[6]
  Potency: inactive
[8]
  Potency: inactive
[9]
  Potency: inactive
[10]
  Potency: inactive
[11]
  max response: 1.22% (inactive)
[12]
  Potency: inactive
[13]
  Potency: inactive
[14]
  Potency: inactive
[15]
  Potency: inactive
[16]
  Potency: inactive

## O=C(CCl)c1ccc(Cl)cc1Cl
[1]
  Potency: inactive
[17]
  outcome: inactive
[18]
  Potency: inactive
[3]; at 42.5 µM (top of the series)
  activity change, positive = activation: -19% (inactive)
[3]; at 92.4 µM (top of the series)
  activity change, positive = activation: -9.77% (inactive)
[4]
  Potency: inactive and 19 µM (active)
[5]
  Potency: 3.01 µM (active)
[6]
  Potency: inactive
[8]
  Potency: 8.49 µM (active)
[9]
  Potency: 4.25 µM (active)
[11]
  Potency: 17.3 µM (active) and 2.39 µM (active)
[12]
  Potency: 10.7 µM (active)
[13]
  Potency: inactive and 23.9 µM (active)
[14]
  Potency: inactive and 21.3 µM (active)
[15]
  Potency: inactive and 23.9 µM (active)

## CCOC(=O)C(Cl)C(C)=O (centres undefined)
[1]
  Potency: inactive
[19]
  Potency: inactive
[17]
  outcome: inactive
[2]
  Potency: inactive
[4]
  Potency: inactive
[5]
  Potency: inactive
[6]
  Potency: inactive
[8]
  Potency: inactive
[9]
  Potency: inactive
[10]
  Potency: inactive
[11]
  max response: -9.27% (inactive)
[12]
  Potency: inactive
[13]
  Potency: inactive
[14]
  Potency: inactive
[15]
  Potency: inactive

## ClC=C(Cl)Cl
[1]
  Potency: inactive
[19]
  Potency: inactive
[17]
  outcome: inactive
[18]
  Potency: inactive
[3]; [20]
  activity change, positive = activation: -0.0629% (inactive)
[4]
  Potency: inactive
[5]
  Potency: inactive
[6]
  Potency: inactive
[7]
  Potency: inactive
[8]
  Potency: inactive
[9]
  Potency: inactive
[10]
  Potency: inactive
[11]
  max response: 18.6% (inactive)
[12]
  Potency: inactive
[13]
  Potency: inactive
[14]
  Potency: inactive
[15]
  Potency: inactive
[16]
  Potency: inactive
